Screens deposited in PubChem BioAssay by several laboratories.
14-3-3 Bad PPI: inhibitors of 14-3-3 zeta/Bad binding, primary screen, biochemical, TR-FRET, bovine 14-3-3 zeta; inhibition, % at 21.7 µM; 0.71% of 220,000 active; TR-FRET 14-3-3zeta/Dy647-pBad peptide displacement, 1 h; AID 781, 2007;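 active means inhibition above about 70%, limit read from the data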
Target sequence (P63103 whole entry, looked up): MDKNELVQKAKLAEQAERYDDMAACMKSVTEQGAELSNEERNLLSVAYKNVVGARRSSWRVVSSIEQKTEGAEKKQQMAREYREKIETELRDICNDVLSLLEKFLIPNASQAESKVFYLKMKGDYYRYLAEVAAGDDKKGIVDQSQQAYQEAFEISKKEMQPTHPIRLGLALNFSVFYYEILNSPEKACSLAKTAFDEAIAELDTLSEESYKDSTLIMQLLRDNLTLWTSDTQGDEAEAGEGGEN
Mcl1-Noxa inh: Mcl-1/Noxa binding inhibitors, primary screen, biochemical, TR-FRET, 1536-well | TR-FRET Mcl-1/Noxa peptide binding, 2 h | 1.5% of 220,000 active | inhibition, % at 21.7 µM | Induced myeloid leukemia cell differentiation protein Mcl-1 (Homo sapiens), Q07820;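 active means compounds that cut the protein-peptide binding signal by more than 50% relative to plate controls in a single-dose test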;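 further: His-tagged Mcl-1 with rhodamine Noxa BH3 peptide and terbium anti-His antibody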
Target sequence (Q07820 whole entry, looked up): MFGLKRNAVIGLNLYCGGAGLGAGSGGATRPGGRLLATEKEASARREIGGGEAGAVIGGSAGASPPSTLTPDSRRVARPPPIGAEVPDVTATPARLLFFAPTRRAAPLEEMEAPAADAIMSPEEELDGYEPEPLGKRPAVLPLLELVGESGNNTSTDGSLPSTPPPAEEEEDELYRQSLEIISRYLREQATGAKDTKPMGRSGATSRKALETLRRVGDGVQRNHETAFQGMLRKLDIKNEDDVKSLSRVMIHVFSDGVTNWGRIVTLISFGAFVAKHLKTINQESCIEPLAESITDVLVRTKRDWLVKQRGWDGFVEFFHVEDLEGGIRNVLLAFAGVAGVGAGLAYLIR
Mcl-1 Bim block: inhibitors of Bim peptide binding to Mcl-1, primary screen, biochemical, bead-based flow cytometry, multiplex | AID 1009, 2008 | inhibition, % at 10 µM | Bim peptide-Mcl-1 binding | 0.1% of 190,000 active | Induced myeloid leukemia cell differentiation protein Mcl-1 (Homo sapiens), Q07820; in the data active means inhibition above about 40%
eIF4E 4G PPI: eIF4E–eIF4G protein interaction inhibitors, primary screen, biochemical, uHTS, TR-FRET, eIF4GI fragment. Eukaryotic translation initiation factor 4E (Mus musculus) + Eukaryotic translation …. TR-FRET eIF4E-eIF4GI(517-606) binding, 2 h. inhibition, % at 21.7 µM. 0.37% of 220,000 active;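 active means inhibition above about 30%, limit read from the data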
Mcl1 Bid PPI: Mcl-1/Bid binding inhibitors, primary screen, biochemical, TR-FRET, 1536-well | TR-FRET Mcl-1/Bid-Dy647 peptide binding | inhibition, % at 21.7 µM | 0.97% of 220,000 active;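 active means compounds that cut the binding signal by more than half at the single screening dose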;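 further: His-tagged Mcl-1 with europium anti-His antibody binding Bid BH3 peptide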
Pf gametocyte: late stage P. falciparum gametocyte viability inhibitors, primary screen, ATP luminescence, HTS. inhibition, % at 10.9 µM. P. falciparum stage V gametocytes, 24 h. AID 743093, 2013. 0.065% of 150,000 active;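 active means inhibition above the mean plus 3 SD of compounds within the control limits, set per campaign, cut at about 38% in these data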
Large screens that a line does not name were inactive; [ ] = dose if it differs, or a comment. In the library only some 2.7% were active in any assay of this set; here they are far more common.

O=C(Cn1[nH]c(=O)c2ccccc2c1=O)OCC(=O)N1CCCc2ccccc21	none (no result: Pf gametocyte)
CC(C)(C)C1=Nn2c(nnc2-c2ccccc2F)SC1	none (no result: 14-3-3 Bad PPI, eIF4E 4G PPI, Pf gametocyte)
Clc1nssc1=Nc1nncs1	none (no result: 14-3-3 Bad PPI, Mcl1-Noxa inh, Mcl-1 Bim block, eIF4E 4G PPI, Mcl1 Bid PPI)
COc1ccc(C2CC(c3c(-c4ccccc4)c4cc(Cl)ccc4[nH]c3=O)=NN2S(C)(=O)=O)cc1OC (configuration not stated)	Mcl1 Bid PPI 58.7 (no result: Pf gametocyte)
Cc1ccc(-n2c(SCC(=O)NCCN3C(=O)CSC3=O)nnc2-c2ccccc2)cc1	none
COc1cc2c(cc1OC)C(c1ccccc1F)OC(=O)C2 (configuration not stated)	Mcl-1 Bim block 96
CCC1=NN2C(=N)/C(=C\c3ccc(OCc4cc(=O)n5nc(CC)sc5n4)c(OC)c3)C(=O)N=C2S1	Mcl1-Noxa inh 93.8 (no result: Pf gametocyte)
N#C/C(C(N)=O)=C1/CCCN1Cc1ccccc1	none (no result: 14-3-3 Bad PPI, Mcl1-Noxa inh, Mcl-1 Bim block, eIF4E 4G PPI, Mcl1 Bid PPI)
COC(=O)c1cc(=O)n(Cc2ccc(F)cc2)c(=Nc2ccccc2)s1	Mcl1-Noxa inh 52.1 (no result: Mcl-1 Bim block)
COc1ccc(CCN=C(N)NS(=O)(=O)c2ccc(C)cc2)cc1OC	Mcl1-Noxa inh 55
COc1ccc2nc(NC(=O)CSc3ccccc3)sc2c1	none
O=C(/C=C/c1cc[n+](CC(=O)c2ccc3cccc4c3c2CC4)cc1)c1ccc2cccc3c2c1CC3	14-3-3 Bad PPI 94.4, Mcl1-Noxa inh 55.1, Mcl1 Bid PPI 98.7 (no result: Mcl-1 Bim block, Pf gametocyte)
Cc1ccc2c(c1)nnn2C1CCN(CC(=O)NNC(=O)c2ccco2)CC1	none
COc1ccc(CC(=O)NCCC(C)C)cc1S(=O)(=O)N1CCOCC1	none
CCN(CC)S(=O)(=O)c1ccc(NC(=O)c2cc(C(=O)OC)cc([N+](=O)[O-])c2)cc1	eIF4E 4G PPI 33
COc1ccc(CN2C(=O)c3cccnc3C2Nc2ccc(C)cc2)cc1 (configuration not stated)	none (no result: Pf gametocyte)
OCCN1CCN(CCCN2c3ccccc3Sc3ccc(C(F)(F)F)cc32)CC1	none (no result: Pf gametocyte)
O=C(O)c1ccc(-n2cccc2/C=C2/NC(=O)N(c3cccc(Cl)c3)C2=O)cc1	14-3-3 Bad PPI 80, Mcl1-Noxa inh 74, eIF4E 4G PPI 38
Cc1ccc(C(=O)Nc2ccc(NC(=O)c3cccs3)cc2)cc1[N+](=O)[O-]	none
O=[N+]([O-])c1cc(/C=N\Nc2nccs2)ccc1O	14-3-3 Bad PPI 75[fluorescence artefact?], Mcl1-Noxa inh 101, eIF4E 4G PPI 49[fluorescence artefact?], Mcl1 Bid PPI 61 (no result: Pf gametocyte)
Cc1ccc(-c2nc(N/N=C/c3ccncc3)c3ccccc3n2)cc1	Mcl1 Bid PPI 66 (no result: Pf gametocyte)
Cc1ccc(-c2noc(-c3ccccc3C(=O)N3CCN(C)CC3)n2)cc1	Mcl1 Bid PPI 70.6
COc1ccc(CN2CCN(C(=O)CC(C)C)CC2)cc1	none (no result: 14-3-3 Bad PPI, Mcl1-Noxa inh, Mcl-1 Bim block, eIF4E 4G PPI, Mcl1 Bid PPI)
COc1ccc(F)cc1S(=O)(=O)N1CCN(C(=O)c2ccco2)CC1	none (no result: 14-3-3 Bad PPI, Mcl1-Noxa inh, Mcl-1 Bim block, eIF4E 4G PPI, Mcl1 Bid PPI)
COc1ccc(C(=O)O/N=C(\N)Cc2ccc([N+](=O)[O-])cc2)c(OC)c1	none (no result: Mcl-1 Bim block)
CCCCCCCCCCCCCCCC(O)C(N)CO (configuration not stated)	Mcl1 Bid PPI 66 (no result: Pf gametocyte)
CCNC(=O)/C(C#N)=C/c1c(N(Cc2ccccc2)Cc2ccccc2)nc2ccccn2c1=O	none
CC(=O)Nc1ccc(S(=O)(=O)NC2(C(F)(F)F)N=C(c3ccccc3)NC2=O)cc1 (configuration not stated)	none (no result: Pf gametocyte)
C=CCn1c(-c2cc(OC)c(OC)c(OC)c2)n[nH]c1=S	eIF4E 4G PPI 44 (no result: Pf gametocyte)
C/C(=N/NC(=O)CNC(=O)c1ccccn1)c1ccc([N+](=O)[O-])cc1	none
CCCCC1=NN(C(=O)c2ccco2)C(O)(C(F)(F)F)C1 (configuration not stated)	none
CCN(CC)c1nc2c3c(nc4c(c3c1C#N)CC(=O)N4c1ccc(Cl)cc1)NC(C)=N2	Mcl1-Noxa inh 82
CCCCCn1c(N)c(-c2nc3ccccc3s2)c2c([N+](=O)[O-])nn(CC)c(=O)c21	none (no result: Pf gametocyte)
CN(CC(=O)Nc1ccncc1)S(=O)(=O)c1ccccc1	none (no result: 14-3-3 Bad PPI, eIF4E 4G PPI)
Nc1ccc(-c2cc(N)n(-c3ccccc3)n2)cc1	14-3-3 Bad PPI 81.0 (no result: Pf gametocyte)
COc1ccc(Br)cc1C(=O)Nc1ccc(C(=O)O)cc1	none
O=S(=O)(c1ccc2nc(Cc3ccccc3)[nH]c2c1)N1CCOCC1	14-3-3 Bad PPI 88 (no result: Pf gametocyte)
Cc1ccc(-n2nnnc2C(Cl)(Cl)c2nnnn2-c2ccc(C)cc2)cc1	Mcl1-Noxa inh 53.3 (no result: Pf gametocyte)
O=C(Nc1ccc2nc(-c3cccs3)[nH]c2c1)c1cccs1	none (no result: Pf gametocyte)
O=C(COC(=O)CCCN=C1NS(=O)(=O)c2ccccc21)NC(=O)NC1CCCC1	Mcl-1 Bim block 102.0
O=C(Nc1ccc(NC(=O)c2ccccn2)cc1)C(=O)Nc1ccc2c(c1)OCCO2	Mcl1-Noxa inh 54
Cc1ccc(C)c(NS(=O)(=O)c2ccc3[nH]c(=O)oc3c2)c1	Mcl1-Noxa inh 59
CCS(=O)(=O)N1CCCC(C(=O)NC2CCCC2)C1 (configuration not stated)	14-3-3 Bad PPI 89 (no result: Pf gametocyte)
O=C(/C=C/c1ccc(OCCCF)cc1)NCc1ccc(Cl)cc1	none (no result: Pf gametocyte)
Cc1ccc2nc(/C(C#N)=C\c3ccc([N+](=O)[O-])o3)[nH]c2c1	Mcl1-Noxa inh 66, Mcl1 Bid PPI 52 (no result: Pf gametocyte)
CCCC(=O)Nc1cccc(C(=O)Nc2ccccc2OCC)c1	none
O=C(C[n+]1ccc2ccccc2c1)c1cccc2ccccc12	none (no result: Pf gametocyte)
O=S1(=O)CCN(Cc2ccc(Cl)c(Cl)c2)CC1	none (no result: Pf gametocyte)
S=c1[nH]nc(-c2ccc(Cl)cc2)n1/N=C/c1cccs1	eIF4E 4G PPI 95.5 (no result: Mcl-1 Bim block)
CN(C(=O)CSc1nnc(Nc2ccccc2)s1)c1c(N)n(Cc2ccccc2)c(=O)[nH]c1=O	Mcl1-Noxa inh 53
Cc1cccc(C)c1NC(=S)/C(=C(\[O-])c1cccs1)[n+]1ccccc1	none
COc1cc(/C=N/Nc2nnc3c(n2)[nH]c2ccccc23)ccc1O	14-3-3 Bad PPI 83[fluorescence artefact?], Mcl1-Noxa inh 94, Mcl1 Bid PPI 90
Cc1n[nH]c(=O)nc1NCc1ccco1	eIF4E 4G PPI 74 (no result: Pf gametocyte)
Cc1cc(C)c2c(N)c(C(=O)Nc3ncc(C)s3)sc2n1	none (no result: Pf gametocyte)
